From PubChem BioAssay (NCATS)
Results filed as inconclusive are left out. Activity calls are given as the source filed them. Calls follow the shape of the dose curve; as a rule, active = well fitted cell-killing curve with a large enough effect; inconclusive = small, poorly fitted or top-dose-only effect, or effect the other way; inactive = flat fitted curve, though single readings scatter.

How the values were obtained:
Assay in all cases: Primary qHTS to identify gynecologic anti-cancer compounds using libraries of approved drugs and bioactive compounds (AID 1345084); also: nearly all actives have a fitted effect of over 55% in size
[1] = tested on: C33A; conditions: Gynecologic cancer cell panel viability, ATPlite luminescence, 48 h; series mostly up to 57.5 µM
Procedure, shortened: (§1)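 Cell viability after 48 h drug treatment, ATPlite luminescence readout; five doses.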

[2] = tested on: CASKI; conditions: Gynecologic cancer cell panel viability, ATPlite luminescence, 48 h; series mostly up to 57.5 µM
Procedure, shortened: as §1

[3] = tested on: Es-2; conditions: Gynecologic cancer cell panel viability, ATPlite luminescence, 48 h; series mostly up to 57.5 µM
Procedure, shortened: as §1

[4] = tested on: HeLa; conditions: Gynecologic cancer cell panel viability, ATPlite luminescence, 48 h; series mostly up to 57.5 µM
Procedure, shortened: as §1

[5] = tested on: Hek293T; conditions: Gynecologic cancer cell panel viability, ATPlite luminescence, 48 h, control line for the selectivity index; series mostly up to 57.5 µM
Procedure, shortened: as §1

[6] = tested on: JEG-3; conditions: Gynecologic cancer cell panel viability, ATPlite luminescence, 48 h; series mostly up to 57.5 µM
Procedure, shortened: as §1

[7] = tested on: OV90; conditions: Gynecologic cancer cell panel viability, ATPlite luminescence, 48 h; series mostly up to 57.5 µM
Procedure, shortened: as §1

[8] = tested on: PA-1; conditions: Gynecologic cancer cell panel viability, ATPlite luminescence, 48 h; series mostly up to 57.5 µM
Procedure, shortened: as §1

[9] = tested on: Tov-21-G; conditions: Gynecologic cancer cell panel viability, ATPlite luminescence, 48 h; series mostly up to 57.5 µM
Procedure, shortened: as §1

[10] = tested on: Tov112D; conditions: Gynecologic cancer cell panel viability, ATPlite luminescence, 48 h; series mostly up to 57.5 µM
Procedure, shortened: as §1

[11] = tested on: SKOV3; conditions: Gynecologic cancer cell panel viability, ATPlite luminescence, 48 h; series mostly up to 57.5 µM
Procedure, shortened: as §1

[12] = tested on: CAOV3; conditions: Gynecologic cancer cell panel viability, ATPlite luminescence, 48 h; series mostly up to 57.5 µM
Procedure, shortened: as §1

Measured: Potency

Cc1nc2ccccc2c(-c2ccc3c4c(ccnc24)CCO3)c1[C@H](OC(C)(C)C)C(=O)O
not listed: [11] | [12]
inactive: all other assays above

C=C(C)[C@@H]1CC[C@]2(C)CC[C@]3(C)C(CCC4[C@@]5(C)CC[C@H](O)C(C)(C)C5CC[C@]43C)C12 (stereo not given in full)
not listed: [12]
inactive: all other assays above

COc1ccc2c(c1)N1C(=O)C[C@@]34C=CC[N@+]5([O-])CC[C@H]2[C@H](CC3)[C@@]145
not listed: [7] | [8] | [12]
inactive: all other assays above

C=C1C[C@]23C[C@@]1(O)CC[C@H]2[C@@]12C=C[C@H](O)[C@@](C)(C(=O)O1)[C@H]2[C@@H]3C(=O)O
not listed: [12]
inactive: all other assays above

CC(C)=C1C[C@@]2(C)C(=CC1=O)CC[C@@H](O)[C@@H]2C
not listed: [12]
inactive: all other assays above

C=C1[C@H](OC(C)=O)[C@H]2[C@@H](OC(=O)c3ccccc3)[C@@H](C)C[C@]2(O)[C@@H](OC(C)=O)[C@H](C)/C=C/C(C)(C)C(=O)[C@H](OC(C)=O)[C@H]1OC(C)=O
not listed: [1] | [2]
inactive: all other assays above

CC1=CCC(O)C2(C)CCC3C(C)C(=O)OC3C12 (stereo not given)
not listed: [1]
inactive: all other assays above

Cc1ccc(-c2c(-c3nn(C)c4ncnc(N5CCC(N6CCCCC6)C5)c34)cnn2C)cc1 (stereo not given)
not listed: [11] | [12]
inactive: all other assays above

C[C@]1(C2CCCC2)Cc2cc(OCC(=O)O)c(Cl)c(Cl)c2C1=O
not listed: [11] | [12]
inactive: all other assays above

C=C1CC[C@H]2[C@@](C)(CCC(OC3OC(CO)C(O)C(O)C3O)[C@@]2(C)CO)C1C(=O)CC1=CCOC1=O (stereo not given in full)
not listed: [11] | [12]
inactive: all other assays above

O=C(/C=C/c1ccc(O)cc1)OC[C@H]1O[C@H](O[C@@]2(CO)O[C@@H](CO)[C@H](O)[C@H]2O)[C@H](O)[C@@H](O)[C@@H]1O
not listed: [11] | [12]
inactive: all other assays above

OC[C@H]1O[C@@H](OCCc2ccccc2)[C@H](O[C@@H]2OC[C@@H](O)[C@H](O)[C@H]2O)[C@@H](O)[C@@H]1O
not listed: [12]
inactive: all other assays above

C=CC(C)(CCC=C(C)C)O[C@@H]1O[C@H](CO)[C@@H](O)[C@H](O)[C@H]1O (stereo not given in full)
not listed: [12]
inactive: all other assays above
